# Screening data deposited in PubChem BioAssay by National Center for Advancing Translational Sciences (NCATS).
# An excerpt weighted towards active compounds, which were near 3.7% of everything screened.
# Nrf2 block – blocks Nrf2 signaling; 360,000 compounds, 2.1% hits; Potency, µM (top dose mostly 46 µM), inactives show top-dose activity change, negative = inhibition, actives largely listed as inhibitors; A549 ARE-Fluc reporter, luciferase luminescence, 18-24 h; AID 504444; also: % is scaled to controls: 0 for no effect and ±100 for the full control effect; nearly all actives have a fitted effect of over 60% in size
#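 Cells were seeded and rested 2 h, then exposed to compounds for 18-24 h. CellTiter-Fluor was read first as a viability measure. BugLite was added 15 min before the final luminescent read of ARE-luciferase activity in A549 cells.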
# Nrf2 ARE act – Nrf2 pathway activation; AREc32 ARE-luciferase reporter (MCF7-derived line), luminescence, 24 h; Potency, µM (top dose mostly 46.1 µM), for the others: top-dose activation, hits mostly activators; 410,000 compounds, 0.31% hits; also: % of control where 0% means no effect; nearly all actives have a fitted effect of over 65% in size
#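 Quantitative high-throughput format: AREc32 reporter cells, 1000 per well, received compound by pin transfer and were incubated 24 hr at 37 deg C, 5% CO2, before Steady-Glo luminescence detection.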
# ELG1 repair inh – ELG1-dependent DNA repair inhibition | HEK293T ELG1-luciferase reporter, luminescence, 16 h; DNA damage induced by 5-fluorouridine | Potency, µM (top dose mostly 46.1 µM), for the others: top-dose activity change, negative = inhibition, most hits filed as inhibitors | 330,000 compounds, 2.3% hits | AID 504467; also: % is scaled to controls: 0 for no effect and ±100 for the full control effect; nearly all actives have a fitted effect of over 55% in size
#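 5-Fluorouridine DNA damage + compound/DMSO, 2,000 cells/well, 16 h, 37 °C/5% CO2. ONE-Glo, 30 min RT, luminescence. Readout = decrease in reporter signal.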
# A549 viability – kills or reduces viability of A549 cells in Nrf2 counter-screen; A549 ARE-Fluc cells, CellTiter-Fluor viability, 18-24 h; Potency, µM (titrated, usually from 46 µM), inactives show at the highest dose activity change, negative = cytotoxicity, usual class: inhibitors; 390,000 compounds, 0.16% hits; AID 504648; also: % is scaled to controls: 0 for no effect and ±100 for the full control effect
#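 A549 ARE-Fluc cells in 5% FBS OPTI-MEM, 5000 cells/well, rested 2 h then exposed to compounds in concentration-response for 18-24 h at 37 °C. Viability by CellTiter-Fluor fluorescence (Ex 405/Em 525) after 30 min; luciferase luminescence (BugLite, 15 min, RT) read afterwards.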
# Active calls of the source: *; u = inconclusive; x = no result shown. Calls follow the shape of the dose curve; as a rule, active = well fitted curve in the direction sought with a large enough effect; inconclusive = small, poorly fitted or top-dose-only effect, or another doubt; inactive = no such curve, though single readings can be large; an effect the other way counts as inactive or inconclusive. Potency is read from the fitted curve at half-maximal effect.
SMILES,Nrf2 block,Nrf2 ARE act,ELG1 repair inh,A549 viability
COc1cc(S(=O)(=O)N2CCN(Cc3ccc4c(c3)OCO4)CC2)ccc1NC(C)=O,x,x,-2%,x
C=CCn1c(SCC(=O)NCc2ccc3c(c2)OCO3)nc2scc(-c3ccc(F)cc3)c2c1=O,-29%,0%,15µM*,-6%
COc1ccc(OC)c(-c2cc(C(=O)Nc3c(C)nn(Cc4ccccc4)c3C)no2)c1,15µM*,3%,u,-15%
Cc1onc(-c2ccccc2)c1C(=O)OCCOc1ccc([N+](=O)[O-])cc1[N+](=O)[O-],u,2%,15µM*,-6%
COc1cccc(-c2nn(-c3ccc(C)cc3)cc2C(=O)N(C)CC(=O)Nc2cccc(F)c2)c1,u,3%,13µM*,-17%
C=CCn1c(SCC(=O)Nc2cc(OC)c(NC(=O)c3ccco3)cc2OC)nnc1-c1ccncc1,-6%,-1%,23µM*,8%
Clc1ccc(-c2nc3cnccn3c2Nc2ccc3c(c2)OCO3)cc1,23µM*,-1%,-17%,u
CC(C)N(Cc1nc(-c2ccccc2)no1)C(=O)c1ccc(Cl)cc1,-22%,0%,-12%,2%
COc1ccc(-c2cn[nH]c2-c2ccc(OC)cc2O)cc1,-3%,-1%,10µM*,8%
COc1cc(/C=C2\SC(=S)N(CCC(=O)Nc3ccc(O)cc3)C2=O)cc(OC)c1OC,u,0%,23µM*,0%
Cn1c(=O)c2c(nc(CN3CCN(c4ccccc4)CC3)n2Cc2c(F)cccc2Cl)n(C)c1=O,11%,-1%,10µM*,u
O=C(NCc1ccccc1)C(c1ccc(F)cc1)N(Cc1cccs1)C(=O)c1cnccn1 (configuration not stated),3%,0%,13µM*,1%
CCn1c(C(=O)N2CCC(C(=O)NCc3ccc4c(c3)OCO4)CC2)cc2sccc21,-25%,3%,7.3µM*,-8%
COc1ccc(C(=O)C2CCN(C(=O)c3ccc(OC)cc3)CC2)cc1,23µM*,0%,-7%,-11%
O=C(CS(=O)(=O)Cc1ccccc1)NCCc1ccc(F)cc1,10%,0%,5%,1%
O=C(c1ccccc1F)N1c2nc(-c3ccco3)nn2C2(CCCCC2)[C@@H]2CCCC[C@@H]21,6%,9%,x,-19%
COc1ccc(NC(=O)COC(=O)c2c3c(nc4ccccc24)CCCC3)cc1,u,-1%,16µM*,-11%
COc1cc(CNc2nnnn2C)ccc1OCc1ccc(F)cc1Cl,-10%,3%,-1%,2%
CC(=O)Nc1nc(-c2ccc3c(c2)CC(C)N3C(=O)C2CC2)c(C)s1 (configuration not stated),-8%,7%,8.2µM*,1%
CC(Oc1ccc(Br)cc1Cl)C(=O)Nc1ccncc1 (configuration not stated),21µM*,-1%,u,0%
Cc1c(C(=O)NCCC2=CCCCC2)oc2ccc(S(=O)(=O)N3CCOCC3)cc12,u,-1%,16µM*,u
CC1=C(C(N)=O)C(c2ccccc2F)n2nc(-c3ccc(Cl)cc3)nc2N1 (configuration not stated),10%,16%,x,-2%
COc1cccc(/C=N/NC(=O)Cn2ccnc2C)c1,16%,0%,-8%,-3%
CCOc1ccc(-c2n[nH]c3c2C(c2cccs2)N(c2ccc(Br)cc2)C3=O)cc1 (configuration not stated),23µM*,0%,x,-24%
COc1cc2cnc(-c3ccccc3)c(-c3cc(OC)c(OC)c(OC)c3)c2cc1OC,-27%,-1%,9.2µM*,0%
SMILES,Nrf2 block,Nrf2 ARE act,ELG1 repair inh,A549 viability
CC(=O)Nc1nonc1-c1nnc(SCc2ccccc2F)n1C,25%,0%,x,9%
Cc1csc(=Nc2ccc(S(=O)(=O)N3CCOCC3)cc2)n1Cc1ccco1,u,3%,15µM*,-4%
COc1ccccc1Cc1c(-c2ccc(F)cc2)nc2cc(C)c(Br)c(C)n12,x,12%,x,x
COC(=O)/C=C/c1ccc2c(c1)S(=O)(=O)N(Cc1ccc(OC)cc1)[C@H]2CC(=O)OC,9%,18µM*,x,-5%
Cn1nc(C(F)(F)F)c2cc(C(=O)Nc3ccc(F)c(Cl)c3)sc21,13µM*,-1%,u,-8%
COc1ccc(NS(=O)(=O)c2ccc(C)c(NC(=O)CNC(=O)c3ccco3)c2)cc1,12%,-1%,5%,1%
O=C(O)c1cccc(S(=O)(=O)N2CCN(S(=O)(=O)c3ccc4c(c3)OCCO4)CC2)c1,3%,x,x,-3%
O=S(=O)(Nc1cc(Sc2cccc3cccnc23)c(O)c2ccccc12)c1ccccc1,x,x,9.2µM*,x
CCOc1ccccc1C(=O)NCC(=O)OCC(=O)c1c(N)n(C)c(=O)n(C)c1=O,2%,-1%,9%,0%
CCOC(=O)C1=C(CN2CCN(c3cc(C)ccc3C)CC2)NC(=O)NC1c1ccc(Cl)cc1 (configuration not stated),21µM*,0%,x,-18%
CCCCNC(=S)N(C)/N=C/c1ccc(OCC(=O)Nc2ccc(OC)cc2)c(OC)c1,u,0%,10µM*,0%
CCN1/C(=C\C(C)=O)Sc2ccc(OC)cc21,-6%,0%,23µM*,2%
COCCN(Cc1cc2c(C)cc(C)cc2nc1Cl)C(=O)c1ccccc1F,18µM*,-1%,u,u
S=C(NCCc1ccccc1)Nc1c(Cl)cccc1Cl,-23%,0%,6%,2%
Cc1ccccc1-c1cc(C(=O)NCc2cccc(C(F)(F)F)c2)n(CC2CC(c3cccnc3)=NO2)n1 (configuration not stated),u,-2%,16µM*,-3%
O=C(CN1CCC(n2nnc3cc(F)ccc32)CC1)N1CCc2ccccc2C1,u,0%,21µM*,-8%
CCn1c(=O)cc(SCC(=O)Nc2cc(OC)c(OC)c(OC)c2)c2ccccc21,u,5%,0%,-12%
CCN(CC)C(=O)c1cccc(NC(=O)C2CCN(C(=O)c3cccs3)CC2)c1,-18%,4%,2%,-5%
O=C(NCCC1CCCCN1S(=O)(=O)c1ccc(F)cc1)C(=O)NCc1ccncc1 (configuration not stated),12µM*,-2%,0%,5%
CCCn1nc(C(=O)Nc2cc(S(=O)(=O)Nc3ccc(OC)cc3)ccc2O)c2ccccc2c1=O,3%,3%,16µM*,1%
O=C(CN1CCN(S(=O)(=O)c2ccc(F)cc2)CC1)Nc1cc(C(F)(F)F)ccc1Cl,-18%,0%,26µM*,-10%
COc1ncnc2c1ncn2CCCN1CCN(c2ccccn2)CC1,x,0%,x,x
CCc1nnc(NC(=O)c2nc(S(=O)(=O)Cc3cccc(C)c3)ncc2Cl)s1,23µM*,-2%,u,u
